Columns and labels:
Test in all cases: PBM; 200 nM protein, PBS
Conditions in all cases: dsDNA, one strand shown
MSX2 [1] = biological target: MSX2 (Homo sapiens, UniProt P35548 130-214, R199I)
HOXD13 [2] = biological target: HOXD13 (Homo sapiens, UniProt P35453 263-343, T313R)
HOXD13 [3] = biological target: HOXD13 (Homo sapiens, UniProt P35453 263-343)
MSX2 [4] = biological target: MSX2 (Homo sapiens, UniProt P35548 130-214)
HOXD13 [5] = biological target: HOXD13 (Homo sapiens, UniProt P35453 263-343, T313A)
HOXD13 (Homo sapiens, UniProt P35453 263-343, T313A), sequence (P35453 263-343 T313A): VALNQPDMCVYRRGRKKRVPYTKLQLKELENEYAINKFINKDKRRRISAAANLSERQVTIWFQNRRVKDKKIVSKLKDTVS

MSX2 [6] = biological target: MSX2 (Homo sapiens, UniProt P35548 130-214, F161Y)
MSX2 (Homo sapiens, UniProt P35548 130-214, F161Y), sequence (P35548 130-214 F161Y): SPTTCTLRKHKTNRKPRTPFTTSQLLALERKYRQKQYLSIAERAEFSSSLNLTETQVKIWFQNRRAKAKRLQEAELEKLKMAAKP

VAX1 [7] = biological target: VAX1 (Homo sapiens, UniProt Q5SQQ9 86-172)
VAX1 (Homo sapiens, UniProt Q5SQQ9 86-172), sequence (Q5SQQ9 86-172): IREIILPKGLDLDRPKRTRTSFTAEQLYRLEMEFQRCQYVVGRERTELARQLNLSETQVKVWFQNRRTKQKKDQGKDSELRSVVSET

VAX1 [8] = biological target: VAX1 (Homo sapiens, UniProt Q5SQQ9 86-172, T142I)
VAX1 (Homo sapiens, UniProt Q5SQQ9 86-172, T142I), sequence (Q5SQQ9 86-172 T142I): as the sequence (Q5SQQ9 86-172) above, with T57I counted along it

VAX1 [9] = biological target: VAX1 (Homo sapiens, UniProt Q5SQQ9 86-172, K157R)
VAX1 (Homo sapiens, UniProt Q5SQQ9 86-172, K157R), sequence (Q5SQQ9 86-172 K157R): as the sequence (Q5SQQ9 86-172) above, with K72R counted along it

ALX3 [10] = biological target: ALX3 (Homo sapiens, UniProt O95076 139-225, N203Q)
ALX3 (Homo sapiens, UniProt O95076 139-225, N203Q), sequence (O95076 139-225 N203Q): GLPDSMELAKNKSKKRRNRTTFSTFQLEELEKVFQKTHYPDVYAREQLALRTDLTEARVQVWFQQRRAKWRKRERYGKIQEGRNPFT

ALX3 [11] = biological target: ALX3 (Homo sapiens, UniProt O95076 139-225)
ALX3 (Homo sapiens, UniProt O95076 139-225), sequence (O95076 139-225): as the sequence (O95076 139-225 N203Q) above, with Q65N counted along it

ALX3 [12] = biological target: ALX3 (Homo sapiens, UniProt O95076 139-225, L168Q)
ALX3 (Homo sapiens, UniProt O95076 139-225, L168Q), sequence (O95076 139-225 L168Q): as the sequence (O95076 139-225 N203Q) above, with L30Q, Q65N counted along it

ALX3 [13] = biological target: ALX3 (Homo sapiens, UniProt O95076 139-225, L168V)
ALX3 (Homo sapiens, UniProt O95076 139-225, L168V), sequence (O95076 139-225 L168V): as the sequence (O95076 139-225 N203Q) above, with L30V, Q65N counted along it

ALX3 [14] = biological target: ALX3 (Homo sapiens, UniProt O95076 139-225, N203S)
ALX3 (Homo sapiens, UniProt O95076 139-225, N203S), sequence (O95076 139-225 N203S): as the sequence (O95076 139-225 N203Q) above, with Q65S counted along it

PITX2 = PITX2 (Homo sapiens, UniProt Q99697 72-157)
ALX1 [15] = biological target: ALX1 (Homo sapiens, UniProt Q15699 118-204, L144V)
ALX1 (Homo sapiens, UniProt Q15699 118-204, L144V), sequence (Q15699 118-204 L144V): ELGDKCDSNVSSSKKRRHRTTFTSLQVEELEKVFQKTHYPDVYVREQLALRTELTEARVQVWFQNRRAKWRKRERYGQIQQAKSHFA

ALX1 [16] = biological target: ALX1 (Homo sapiens, UniProt Q15699 118-204, L144R)
ALX1 (Homo sapiens, UniProt Q15699 118-204, L144R), sequence (Q15699 118-204 L144R): as the sequence (Q15699 118-204 L144V) above, with V27R counted along it

HOXA4 [17] = biological target: HOXA4 (Homo sapiens, UniProt Q00056 201-287, W262R)
HOXA4 (Homo sapiens, UniProt Q00056 201-287, W262R), sequence (Q00056 201-287 W262R): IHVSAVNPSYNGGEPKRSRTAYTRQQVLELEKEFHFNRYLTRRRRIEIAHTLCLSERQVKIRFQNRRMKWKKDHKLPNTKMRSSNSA

HOXA4 [18] = biological target: HOXA4 (Homo sapiens, UniProt Q00056 201-287, R217L)
HOXA4 (Homo sapiens, UniProt Q00056 201-287, R217L), sequence (Q00056 201-287 R217L): as the sequence (Q00056 201-287 W262R) above, with R17L, R62W counted along it

HOXA4 [19] = biological target: HOXA4 (Homo sapiens, UniProt Q00056 201-287)
HOXA4 (Homo sapiens, UniProt Q00056 201-287), sequence (Q00056 201-287): as the sequence (Q00056 201-287 W262R) above, with R62W counted along it

MSX2 (Homo sapiens, UniProt P35548 130-214), sequence (P35548 130-214): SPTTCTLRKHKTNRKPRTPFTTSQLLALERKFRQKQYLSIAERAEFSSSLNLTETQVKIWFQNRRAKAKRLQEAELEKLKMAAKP
MSX2 (Homo sapiens, UniProt P35548 130-214, R199I), sequence (P35548 130-214 R199I): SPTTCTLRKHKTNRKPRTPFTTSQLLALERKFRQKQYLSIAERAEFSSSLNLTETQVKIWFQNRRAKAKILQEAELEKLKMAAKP
HOXD13 (Homo sapiens, UniProt P35453 263-343), sequence (P35453 263-343): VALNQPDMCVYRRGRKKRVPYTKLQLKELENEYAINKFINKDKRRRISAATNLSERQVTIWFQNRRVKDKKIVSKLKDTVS
HOXD13 (Homo sapiens, UniProt P35453 263-343, T313R), sequence (P35453 263-343 T313R): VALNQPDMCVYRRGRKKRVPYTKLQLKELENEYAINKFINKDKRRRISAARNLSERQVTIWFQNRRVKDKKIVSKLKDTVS

CCGCAGCC
binding signal (MSX2 [1]): 9.47 upbm affinity estimate (log intensity, higher = more binding, comparable within an allelic series) | binding signal (HOXD13 [2]): 9.38 upbm affinity estimate (log intensity, higher = more binding, comparable within an allelic series) | binding signal (HOXD13 [3]): 9.33 upbm affinity estimate (log intensity, higher = more binding, comparable within an allelic series) | binding signal (MSX2 [4]): 9.43 upbm affinity estimate (log intensity, higher = more binding, comparable within an allelic series) | binding signal (HOXD13 [5]): 9.43 upbm affinity estimate (log intensity, higher = more binding, comparable within an allelic series) | binding signal (MSX2 [6]): 9.45 upbm affinity estimate (log intensity, higher = more binding, comparable within an allelic series)

CGCCCAGA
binding signal (VAX1 [7]): 7.13 upbm affinity estimate (log intensity, higher = more binding, comparable within an allelic series) | binding signal (VAX1 [8]): 7.22 upbm affinity estimate (log intensity, higher = more binding, comparable within an allelic series) | binding signal (VAX1 [9]): 7.49 upbm affinity estimate (log intensity, higher = more binding, comparable within an allelic series)

GCGCGGCA
binding signal (MSX2 [1]): 9.56 upbm affinity estimate (log intensity, higher = more binding, comparable within an allelic series) | binding signal (ALX3 [10]): 7.82 upbm affinity estimate (log intensity, higher = more binding, comparable within an allelic series) | binding signal (MSX2 [4]): 9.62 upbm affinity estimate (log intensity, higher = more binding, comparable within an allelic series) | binding signal (ALX3 [11]): 7.75 upbm affinity estimate (log intensity, higher = more binding, comparable within an allelic series) | binding signal (ALX3 [12]): 7.66 upbm affinity estimate (log intensity, higher = more binding, comparable within an allelic series) | binding signal (ALX3 [13]): 7.72 upbm affinity estimate (log intensity, higher = more binding, comparable within an allelic series) | binding signal (MSX2 [6]): 9.62 upbm affinity estimate (log intensity, higher = more binding, comparable within an allelic series) | binding signal (ALX3 [14]): 7.83 upbm affinity estimate (log intensity, higher = more binding, comparable within an allelic series)

CCCGCAAG
binding signal (PITX2): 7.91 upbm affinity estimate (log intensity, higher = more binding, comparable within an allelic series)

CTGCCGGC
binding signal (HOXD13 [2]): 9.44 upbm affinity estimate (log intensity, higher = more binding, comparable within an allelic series) | binding signal (HOXD13 [3]): 9.54 upbm affinity estimate (log intensity, higher = more binding, comparable within an allelic series) | binding signal (HOXD13 [5]): 9.67 upbm affinity estimate (log intensity, higher = more binding, comparable within an allelic series)

CTCGACCA
binding signal (ALX1 [15]): 6.22 upbm affinity estimate (log intensity, higher = more binding, comparable within an allelic series) | binding signal (ALX1 [16]): 6.21 upbm affinity estimate (log intensity, higher = more binding, comparable within an allelic series)

CTGGCGTC
binding signal (MSX2 [1]): 9.45 upbm affinity estimate (log intensity, higher = more binding, comparable within an allelic series) | binding signal (MSX2 [4]): 9.51 upbm affinity estimate (log intensity, higher = more binding, comparable within an allelic series) | binding signal (MSX2 [6]): 9.44 upbm affinity estimate (log intensity, higher = more binding, comparable within an allelic series)

CCTGCTCG
binding signal (MSX2 [1]): 9.56 upbm affinity estimate (log intensity, higher = more binding, comparable within an allelic series) | binding signal (MSX2 [4]): 9.58 upbm affinity estimate (log intensity, higher = more binding, comparable within an allelic series) | binding signal (MSX2 [6]): 9.61 upbm affinity estimate (log intensity, higher = more binding, comparable within an allelic series)

CTTGGCGC
binding signal (PITX2): 7.94 upbm affinity estimate (log intensity, higher = more binding, comparable within an allelic series)

GCAGGCCC
binding signal (HOXD13 [2]): 9.4 upbm affinity estimate (log intensity, higher = more binding, comparable within an allelic series) | binding signal (PITX2): 7.9 upbm affinity estimate (log intensity, higher = more binding, comparable within an allelic series) | binding signal (HOXD13 [3]): 9.64 upbm affinity estimate (log intensity, higher = more binding, comparable within an allelic series) | binding signal (HOXD13 [5]): 9.61 upbm affinity estimate (log intensity, higher = more binding, comparable within an allelic series)

CTTGGGCC
binding signal (VAX1 [7]): 6.94 upbm affinity estimate (log intensity, higher = more binding, comparable within an allelic series) | binding signal (VAX1 [8]): 7.04 upbm affinity estimate (log intensity, higher = more binding, comparable within an allelic series) | binding signal (VAX1 [9]): 6.93 upbm affinity estimate (log intensity, higher = more binding, comparable within an allelic series)

ACCGGGGA
binding signal (MSX2 [1]): 9.45 upbm affinity estimate (log intensity, higher = more binding, comparable within an allelic series) | binding signal (MSX2 [4]): 9.39 upbm affinity estimate (log intensity, higher = more binding, comparable within an allelic series) | binding signal (MSX2 [6]): 9.41 upbm affinity estimate (log intensity, higher = more binding, comparable within an allelic series)

CCGGACGC
binding signal (VAX1 [7]): 7.11 upbm affinity estimate (log intensity, higher = more binding, comparable within an allelic series) | binding signal (VAX1 [8]): 7.2 upbm affinity estimate (log intensity, higher = more binding, comparable within an allelic series) | binding signal (VAX1 [9]): 7.16 upbm affinity estimate (log intensity, higher = more binding, comparable within an allelic series)

CCTAGCCG
binding signal (ALX1 [15]): 6.49 upbm affinity estimate (log intensity, higher = more binding, comparable within an allelic series) | binding signal (ALX1 [16]): 6.54 upbm affinity estimate (log intensity, higher = more binding, comparable within an allelic series)

CGGGCAAC
binding signal (PITX2): 7.85 upbm affinity estimate (log intensity, higher = more binding, comparable within an allelic series)

TATAAATA
binding signal (HOXD13 [2]): 10.8 upbm affinity estimate (log intensity, higher = more binding, comparable within an allelic series)

ATTAACAA
binding signal (ALX3 [10]): 8.57 upbm affinity estimate (log intensity, higher = more binding, comparable within an allelic series)

CCACCCGC
binding signal (MSX2 [1]): 9.63 upbm affinity estimate (log intensity, higher = more binding, comparable within an allelic series) | binding signal (MSX2 [4]): 9.57 upbm affinity estimate (log intensity, higher = more binding, comparable within an allelic series) | binding signal (MSX2 [6]): 9.69 upbm affinity estimate (log intensity, higher = more binding, comparable within an allelic series)

AGGCGCCC
binding signal (ALX3 [10]): 7.72 upbm affinity estimate (log intensity, higher = more binding, comparable within an allelic series) | binding signal (ALX3 [11]): 7.55 upbm affinity estimate (log intensity, higher = more binding, comparable within an allelic series) | binding signal (ALX3 [12]): 7.7 upbm affinity estimate (log intensity, higher = more binding, comparable within an allelic series) | binding signal (ALX3 [13]): 7.59 upbm affinity estimate (log intensity, higher = more binding, comparable within an allelic series) | binding signal (ALX3 [14]): 7.72 upbm affinity estimate (log intensity, higher = more binding, comparable within an allelic series)

CGGCTTCC
binding signal (HOXA4 [17]): 9.74 upbm affinity estimate (log intensity, higher = more binding, comparable within an allelic series) | binding signal (HOXA4 [18]): 9.5 upbm affinity estimate (log intensity, higher = more binding, comparable within an allelic series) | binding signal (HOXA4 [19]): 9.53 upbm affinity estimate (log intensity, higher = more binding, comparable within an allelic series)

CGTCGCGC
binding signal (ALX3 [10]): 7.76 upbm affinity estimate (log intensity, higher = more binding, comparable within an allelic series) | binding signal (ALX3 [11]): 7.7 upbm affinity estimate (log intensity, higher = more binding, comparable within an allelic series) | binding signal (ALX3 [12]): 7.79 upbm affinity estimate (log intensity, higher = more binding, comparable within an allelic series) | binding signal (ALX3 [13]): 7.7 upbm affinity estimate (log intensity, higher = more binding, comparable within an allelic series) | binding signal (ALX3 [14]): 7.8 upbm affinity estimate (log intensity, higher = more binding, comparable within an allelic series)

CCCAGCCG
binding signal (HOXA4 [17]): 9.73 upbm affinity estimate (log intensity, higher = more binding, comparable within an allelic series) | binding signal (HOXA4 [18]): 9.56 upbm affinity estimate (log intensity, higher = more binding, comparable within an allelic series) | binding signal (PITX2): 8.01 upbm affinity estimate (log intensity, higher = more binding, comparable within an allelic series) | binding signal (HOXA4 [19]): 9.64 upbm affinity estimate (log intensity, higher = more binding, comparable within an allelic series)

CCGGGCGC
binding signal (HOXA4 [17]): 9.61 upbm affinity estimate (log intensity, higher = more binding, comparable within an allelic series) | binding signal (HOXA4 [18]): 9.64 upbm affinity estimate (log intensity, higher = more binding, comparable within an allelic series) | binding signal (HOXA4 [19]): 9.56 upbm affinity estimate (log intensity, higher = more binding, comparable within an allelic series)
